Hits are enriched below; roughly 4.2% of the tested compounds scored in any of these assays.
AHR act: AHR activators, primary screen, cell-based, luminescence, luciferase reporter, human; AHR-responsive luciferase reporter cells; activation, % at 5 µM; 320,000 compounds, 2.5% hits; AID 2796, 2010; in the data active means activation above about 47%;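 further: 0% = vehicle wells and 100% = reference agonist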
Wnt act: Wnt/beta-catenin pathway activators, primary screen, cell-based, plate reader, single point; Wnt/beta-catenin reporter cell assay, activator; activation, % at 9.35 µM; 300,000 compounds, 1.2% hits; in the data active means activation above about 30%, passing the limit was not always enough;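 further: 0% = neutral control wells and 100% = positive control wells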
GAA850 FXN act: FXN promoter activators, primary screen, cell-based, luciferase luminescence, HEK293 lucGAA850; activation, % at 6 µM; 360,000 compounds, 0.56% hits; AID 540364, 2011; HEK293 lucGAA850 FXN promoter luciferase reporter, 24 h; percent of 10 µM SAHA response;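 active means activation above the average of all compounds screened plus 3 SD, cutoff fixed separately per campaign, cut at about 7.5% in these data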;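 further: 0% = DMSO wells and 100% = 10 µM SAHA wells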
MITF act: activators of MITF-driven TRPM1 promoter reporter, primary screen, cell-based, SK-MEL-5, luciferase, single point | activation, % at 12.5 µM | AID 588334, 2011 | SK-MEL-5 TRPM1-promoter luciferase, 24 h; % of positive control, neutral wells = 0 | 300,000 compounds, 0.75% hits;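 active means mean activation of at least 80% with every replicate also reaching 80%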;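 further: 0% = neutral control wells and 100% = parthenolide positive control wells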
esBAF inh: Bmi1 luciferase reporter increase in mESCs, primary screen, esBAF inhibitor project, mouse ES cells, Bmi1 luciferase knock-in, single point; 24 h; 100% = twice the neutral-well signal; reporter increase, % at 12.5 µM; 350,000 compounds, 2% hits; in the data active means activation above about 40%;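 further: 0% = median of the plate's neutral control wells and 100% = double that signal; a rise in the Bmi1 reporter signal indicates esBAF inhibition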
Numbers without * were called inactive; ? = inconclusive; nt = not tested or not shown.

SMILES	AHR act	Wnt act	GAA850 FXN act	MITF act	esBAF inh
N/C(Cc1nc(-c2ccc(Cl)cc2)cs1)=N/O	7.0	36.9*	3.0	nt	?
COC(=O)c1ccc2c(c1)N(C)CCS2	-0.7	0.5	-1.0	5.2	-3.5
COCCNC(=O)c1cc2c(s1)-c1ccc(Cl)cc1SC2	nt	43.2*	5.1	42.3	31.6
CCCN(CCC)C(=O)c1cc(-c2ccc3c(c2)OCO3)nc2ccccc12	66.2*	nt	-2.7	-30.7	-9.8
Cc1ccc(NCC(=O)Nc2ccc(Br)cc2)cc1C	12.8	2.1	2.6	nt	29.4
O=C(N=C1N=C2C=CC(Br)=CN2Cc2ccccc21)c1ccc([N+](=O)[O-])cc1[N+](=O)[O-]	94.2*	55.6*	2.7	38.6	nt
Nc1c(C(=O)c2ccccc2)sc2c1c(=O)[nH]c(=O)n2-c1ccccc1	-0.2	nt	2.8	8.7	nt
COc1cc(/C=C/CO)ccc1O[C@@H]1O[C@H](CO)[C@@H](O)[C@H](O)[C@H]1O	0.3	-0.6	2.9	nt	-1.6
CC(C)OC(=O)c1cccnc1SCc1cc(=O)n2ccccc2n1	54.6*	nt	2.5	3.3	17.7
CCC(=O)Nc1ccc2c(c1)OC[C@@H](C)N(C(=O)NC(C)C)C[C@H](C)[C@H](OC)CN(C)C2=O	nt	nt	nt	nt	1.3
CCC(=O)Nc1cccc(-c2nc3ccc(C)cc3o2)c1	15.7	38.0*	3.9	nt	39.7
Cc1cc(C(=O)Nc2cccc3c2O[C@@H](CN(C)S(=O)(=O)c2ccc(Cl)cc2)[C@@H](C)CN([C@H](C)CO)C3=O)n(C)n1	nt	nt	nt	nt	-8.9
CCNc1oc(-c2cccc3ccccc23)nc1C#N	2.7	nt	7.0	42.8	59.8*
CC(C)=CCC/C(C)=C/COc1ccc2ccc(=O)oc2c1	-1.9	0.5	-2.0	22.3	2.2
COc1ccc(NC(=O)c2cccc3ccccc23)cc1	51.6*	3.5	-0.7	nt	?
Cc1c(N2C(=O)/C(=C\C3CC=CCC3)SC2=S)c(=O)n(-c2ccccc2)n1C (stereo not drawn)	1.7	-1.6	-0.2	8.1	44.0*
O=c1oc2ccccc2n1CCn1c2ccccc2c2nc3ccccc3nc21	21.7	-8.7	-2.6	9.3	4.9
Cn1c(N)c(C(=O)Nc2ccc3ccccc3c2)sc1=S	93.2*	nt	6.6	106.8*	38.9
O=C(Cn1c(SCC(=O)NC2CCCC2)nnc1-c1ccncc1)Nc1ccc2c(c1)OCO2	66.2*	nt	0.5	-6.7	nt
CCC(=O)Nc1ccc(-c2nn3c(C)nnc3s2)cc1C	53.6*	4.0	2.4	nt	nt
CCC(=O)N1[C@@H]2c3ccc(-c4ccccc4)c(=O)n3C[C@H]1[C@H](CO)[C@H]2C(=O)N1CCN(C)CC1	nt	nt	nt	nt	2.1
O=C(Nc1nc2c(ccc3ccccc32)s1)c1ccco1	66.1*	37.6*	6.8	19.9	26.6
N#C/C(=C/c1ccc(-c2ccc(S(N)(=O)=O)cc2)o1)c1nc2ccccc2s1	22.4	nt	6.5	-22.6	nt
Nc1ccc2oc(-c3ccccc3Cl)cc(=O)c2c1O	7.5	21.2	6.2	29.5	59.7*
COc1ccccc1NC(=O)c1nnn(CC(=O)Nc2ccccc2)c1N	47.0*	-5.9	2.2	11.8	1.1
SMILES	AHR act	Wnt act	GAA850 FXN act	MITF act	esBAF inh
Cc1ccc2cc(/C=N/NC(=O)c3ccc(F)cc3)c(Cl)nc2c1	11.9	-0.5	-0.1	3.5	nt
CCC(=O)N1C[C@H](O)COC[C@H]2O[C@H](CC(=O)NCC3CCCCC3)CC[C@@H]21	nt	nt	nt	nt	3.0
C[C@@H]1CN([C@@H](C)CO)C(=O)Cc2cc(NC(=O)CCC(F)(F)F)ccc2O[C@H]1CN(C)CC1CCCCC1	nt	nt	nt	nt	-4.8
CO[C@@H]1CN(C)C(=O)c2cc(NC(C)=O)ccc2OC[C@@H](C)N(C(=O)CC2CC2)C[C@@H]1C	nt	nt	nt	nt	-2.9
N#Cc1cccn1-c1nccc(-c2cccs2)n1	65.1*	6.0	3.8	12.1	nt
OC(Cc1nc2ccccc2[nH]1)c1ccccc1Cl (stereo not drawn)	-2.5	-1.4	0.1	52.6	54.9*
CC(C)C#Cc1cnc2c(c1)C(=O)N([C@H](C)CO)C[C@@H](C)[C@H](CN(C)C(=O)c1cccc(F)c1)O2	nt	nt	nt	nt	-0.3
O=C(Nc1ccc(-c2nc3c(ccc4ccccc43)o2)cc1)c1ccco1	67.0*	10.3	2.1	33.8	49.7*
COCC1CCN(C(=O)c2cc(COc3cc(C)c(Cl)c(C)c3)on2)C1 (stereo not drawn)	5.0	20.1	5.5	73.4	64.4*
O=C(Nc1ccc2c(c1)OCCO2)c1cc(F)c(F)cc1Cl	2.2	18.2	4.0	?	14.9
